CYP2C19 inh: human CYP2C19 inhibition. CYP2C19 Supersomes, luciferin-H EGE luminescence, 30 min. inhibition, % at 5 µM. P33261. actives 21% (n = 96,000);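 active = CYP2C19 inhibition above a set limit at 5 µM in the primary screen, cut at about 50% in these data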;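 also: plate controls were negative control wells for no effect and 2.5 mM tranylcypromine positive control for full effect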
Target sequence (P33261 whole entry, looked up): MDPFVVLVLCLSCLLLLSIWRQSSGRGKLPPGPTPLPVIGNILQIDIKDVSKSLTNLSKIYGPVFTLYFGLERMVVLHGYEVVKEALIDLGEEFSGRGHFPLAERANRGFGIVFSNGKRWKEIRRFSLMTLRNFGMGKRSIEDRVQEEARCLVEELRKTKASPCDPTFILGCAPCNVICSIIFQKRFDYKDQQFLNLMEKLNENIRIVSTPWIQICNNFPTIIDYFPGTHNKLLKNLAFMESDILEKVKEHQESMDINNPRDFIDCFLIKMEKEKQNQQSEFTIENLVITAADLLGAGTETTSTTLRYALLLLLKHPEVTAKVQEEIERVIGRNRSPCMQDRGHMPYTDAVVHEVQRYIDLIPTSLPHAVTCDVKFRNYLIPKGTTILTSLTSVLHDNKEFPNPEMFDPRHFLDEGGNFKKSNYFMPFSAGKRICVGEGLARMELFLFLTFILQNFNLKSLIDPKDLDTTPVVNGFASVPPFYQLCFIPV
CYP2C19 activ: increases human CYP2C19 enzyme activity; recombinant CYP2C19, luciferin-H EGE luminescence; active compounds read high; 0 = fully inhibited enzyme, 1 = untreated enzyme; activation factor at 5 µM; 96,000 tested, under 10 active; AID 1025;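 active = activation factor of at least 2 at 5 µM in the primary screen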;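 also: 0 = wells with 2.5 mM tranylcypromine and 1 = vehicle-only wells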
CYP2C9 inh: inhibitors of human CYP2C9. P11712. actives 20% (n = 96,000). AID 777. CYP2C9 Supersomes, luciferin-H conversion, luminescence. inhibition, % at 5 µM;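 active = blocking of liver enzyme CYP2C9 beyond about 50% at 5 µM, limit read from the data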
CYP2C9 activ: increases human cytochrome P450 2C9 activity; P11712; activation factor at 5 µM; actives 1.4% (n = 96,000); recombinant CYP2C9, luciferin-H conversion, luminescence; active compounds read high; factor 1 = untreated enzyme, 0 = blocked;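 active = activation factor of 2 or more for CYP2C9 at a 5 µM dose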;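 also: 0 = sulfaphenazole-blocked wells and 1 = vehicle-only wells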
* = called active by the depositor. The list is not random: actives were taken first. Their share in the collection is about 31%.

SMILES	CYP2C19 inh	CYP2C19 activ	CYP2C9 inh	CYP2C9 activ
Cc1nn(Cc2ccc(Cl)cc2Cl)c(C)c1NC(=O)c1nn(C)cc1Cl	6.3	0.9	-17.7	1.2
CSc1cccc(NC(=O)CSc2ccc(Cl)cc2)c1	60.6*	0.4	4.6	1
COc1cccc(C(=O)CSc2nnc(CNc3nc(-c4ccccc4)cs3)n2C)c1	18.2	0.8	36.9	0.6
COCc1[nH]nc2c1C(c1cccc(OC)c1)C(C#N)=C(N)O2 (configuration not stated)	8.4	0.9	-1.4	1
COc1ccc(OC)c(-n2cnnn2)c1	-4.3	1	-4.9	1
CN1CCc2c(sc3nc(SCC(N)=O)n(-c4ccccc4)c(=O)c23)C1	69.0*	0.3	16.0	0.8
Clc1ccc(Oc2nnnn2-c2ccccc2)cc1	72.7*	0.3	48.0	0.5
CC(C)CC(c1nnnn1C1CCCCC1)N1CCN(c2ncccn2)CC1 (configuration not stated)	87.5*	0.1	96.1*	0
O=S(=O)(NCc1cc(-c2ccc(Cl)cc2)no1)c1ccccc1	45.8	0.5	20.6	0.8
CCOC(=O)c1c(NC(=O)c2noc3c2CCCC3)sc(C)c1C	-1.7	1	7.3	0.9
COc1ccc(-c2c3c(nc4sc(C(=O)Nc5cc(C)on5)c(N)c24)CCC3)cc1	27.3	0.7	50.8*	0.5
Cc1cccc(C(C)Nc2ccc([N+](=O)[O-])cn2)c1 (configuration not stated)	48.8	0.5	74.8*	0.3
Cc1nc2ccc(N)cc2c(=O)n1Cc1ccc(Cl)cc1	98.7*	0	84.5*	0.2
Cc1cc(C)nc(-n2nc(C)c(Br)c2Nc2ccc(Br)cc2)n1	69.5*	0.3	10.7	0.9
CN1C2C=C(N(CCc3c[nH]c4ccccc34)C(=O)c3ccc(Cl)cc3)CC1CC2 (configuration not stated)	6.7	0.9	1.1	1
COC(=O)c1c(-c2cccc(OC)c2)csc1N	26.9	0.7	-11.1	1.1
CS(=O)(=O)N(CC(=O)N1CCc2ccccc2C1)Cc1ccccc1	86.3*	0.1	80.1*	0.2
Nc1ccccc1C#Cc1ccccc1	52.6*	0.5	17.5	0.8
Cc1ccc(-c2nnc(CSc3nnc(COc4ccccc4)n3-c3ccc(C)cc3)o2)cc1	36.5	0.6	70.7*	0.3
O=C(Nc1ccccc1Cl)c1cccs1	-10.2	1.1	-10.0	1.1
COc1ccc2c(c1OC)C(=O)OC2Nn1cncn1 (configuration not stated)	-14.5	1.1	-14.9	1.1
O=S(=O)(Cc1ccccc1)N1CCc2ccccc21	68.9*	0.3	34.6	0.7
c1cc(CNc2ccc3c(c2)OCCO3)ccn1	73.2*	0.3	61.6*	0.4
COc1cccc(CNS(=O)(=O)/C=C/c2ccc3c(c2)OCO3)c1	98.8*	0	69.1*	0.3
O=C(C1CCC(=O)N1C1CCCCC1)N1CCN(c2ccc(F)cc2)CC1 (configuration not stated)	-3.4	1	1.6	1
SMILES	CYP2C19 inh	CYP2C19 activ	CYP2C9 inh	CYP2C9 activ
CCOC(=O)CNC(=O)CSc1nc2ncc(Br)cc2[nH]1	31.0	0.7	64.4*	0.4
O=C(c1ccccc1CCc1ccccc1)N1CCN(c2ccccn2)CC1	90.8*	0.1	94.6*	0.1
CCOC(=O)c1c(-c2ccccc2)csc1NC(=O)c1cccc(N2C(=O)CCC2=O)c1	45.0	0.6	83.8*	0.2
CC(C)c1ccccc1NC(=S)NN(Cc1ccccc1)c1ccccc1	62.5*	0.4	46.0	0.5
Cc1cc(=O)n2[nH]c(-c3ccc(C(C)(C)C)cc3)cc2n1	45.4	0.5	-10.6	1.1
COc1ccc(NC(=O)NCCCN2CCN(c3cc(C)ccc3C)CC2)cc1	22.0	0.8	20.6	0.8
COc1ccc(/C=C/C(=O)Oc2cccc(/C=N/NC(=O)c3cccc(F)c3)c2)cc1	48.5	0.5	41.6	0.6
